Experimental findings from PubChem BioAssay AID1490 (National Center for Advancing Translational Sciences (NCATS), 2009) are described below.

Hit rate of the full screen: of about 310,000 compounds, about 11,000 (3.5%) were called active. Another 4% or so got no clear call; they are omitted. This excerpt belongs to a sample that is enriched for actives. A number with no mark means an inactive call. The call rests on the fitted dose curve; in most records, active means well fitted inhibition curve with a large enough effect; inconclusive means small, poorly fitted or top-dose-only effect, or another doubt; inactive means no such curve, though single readings can be large or run the other way.
Potency means the concentration at half of the fitted maximal effect.

The target in this assay is 4'-phosphopantetheinyl transferase ffp (Bacillus subtilis) (UniProt Q9F4F7). The assay can be described thus: qHTS Assay for Inhibitors of Bacillus subtilis Sfp phosphopantetheinyl transferase (PPTase).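 Further: the enzyme is Sfp with the accession as filed and its product quenches rhodamine fluorescence.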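 On largest response in the series, negative = inhibition: 0% = enzyme reaction without inhibitor and -100% = no enzyme wells.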 Conditions: Biochemical Sfp PPTase activity. An excerpt:
Assay Submitter: Michael Burkart, University of California, San Diego
Screening Center PI: Austin, C.P.
Screening Center: NIH Chemical Genomics Center [NCGC]
The covalent attachment of a phosphopantetheinyl (4'-PP) arm to a variety of synthases and other proteins is a key posttranslational protein modification. The 4'-PP is installed on the proteins post-translationally from coenzyme A (CoA) on a conserved serine residue by action of phosphopantetheinyl transferase (PPTase) enzymes. Phosphopantetheinylation is essential for synthase activity, and removal of the PPTase gene precludes natural product synthesis in microorganisms, or in the case of fatty acid biosynthesis, renders the organism unviable. PPTase enzymes belong to a distinct structural superfamily. Within bacteria, these enzymes are grouped into two classes based upon primary structure, the AcpS-Type and Sfp-Type PPTases.
Sfp-type PPTases, corresponding to an activator of surfactin production in Bacillus subtilis, are responsible for modifying type I polyketide and nonribosomal peptide synthases of prokaryotes. Sfp-type PPTases are responsible for the activation of a variety of pathogen-associated virulence factors. Among these compounds are toxins such as mycolactone from Mycobacterium ulcerans, siderophores such as vibriobactin from Vibrio cholerae or mycobactin from Mycobacterium tuberculosis, as well as the mycolic acids which form the waxy cell wall of Mycobacteria. The biosyntheses of these natural products are considered attractive targets for drug design.
In search of small molecule Sfp-PPTase inhibitors, a fluorescence quenching assay was developed for detection of Bacillus subtilis Sfp-PPTase enzymatic activity in a miniaturized high-throughput format. The consensus ybbr acceptor peptide […] was N-terminally labeled with Black Hole Quencher-2 (BHQ-2) and used in combination with rhodamine-labeled coenzyme A as a co-substrate.
Inhibition of Sfp-PPTase was detected by recording the fluorescence intensity change over a 30-minute reaction period at a 525 nm excitation and 598 nm emission. Reagents were supplied by Michael Burkart and Timothy Foley, University of California at San Diego.
This BioAssay deposition is for validation of the developed Sfp-PPtase assay.
Assay Buffer: 50 mM Hepes-Na pH 7.6, 10 mM MgCl2, 0.01% Nonidet P-40, and 0.01% BSA.
3 uL of Sfp-PPTase enzyme (final concentration 15 nM) and 1 uL of substrate mixture (final concentration for rhodamine-CoA and BHQ-2-YbbR 5 uM and 12.5 uM, respectively) dispensed in columns 1, 2, 5 - 48. Columns 1 and 2 used to generate neutral control (uninhibited reaction)
Three uL of reagents, consisting of buffer (in columns 3 and 4 as negative control) and Sfp-PPTase (in columns 1, 2, 5 - 48) were dispensed into 1,536-well Greiner black solid bottom plate. Compounds (23 nL) were transferred via Kalypsys pintool equipped with 1,536-pin array. The plate was incubated for 15 min at room temperature, followed by the addition of 1 uL substrate to start the reaction. The plate was then centrifuged at 1000 rpm for 15 seconds, and the fluorescence intensity recorded on a ViewLux High-throughput CCD imager (Perkin-Elmer) using standard BODIPY optics (525 nm excitation and 598 nm emission). The plate was then incubated for 30 minutes, and a second read on the ViewLux was performed. The fluorescence intensity difference over the 30-minute period was used to calculate the respective reaction rate for each well.
Consider `CCCN1CC=C2C(C#N)=C(N)C(C#N)(C#N)C(c3cc(OC)ccc3OC)C2C1` (configuration not stated), for which the largest response in the series, negative = inhibition is -12.4%. Consider `CCOC(=O)c1c(C)[nH]c(=S)c(C#N)c1-c1ccccc1`, for which the Potency is 79.4 µM (active). Regarding `Cc1ccc(-c2n[nH]c(=S)n2/N=C/c2cc3c(cc2[N+](=O)[O-])OCO3)cc1`, the largest response in the series, negative = inhibition is -22.6%. Still for that read-out and setting: in the case of `CC1(C(=O)NNC(=S)NCC2CCCO2)CC1(Cl)Cl` (configuration not stated) it was 17.2%. The same measure, in the same setting: next, `CC(C)c1cnc(NC(=O)Cc2ccccc2)s1`: 26.8%. With `COc1cccc(-n2c(=S)sc3c(=O)n(-c4ccccc4OC)c(SCC4OCCO4)nc32)c1`, the largest response in the series, negative = inhibition is -1.29%. `CCOc1cc2[nH]c(=O)n(Cc3ccc(C(=O)NCCCN4CCCC4=O)cc3)c(=O)c2cc1OCC`: the largest response in the series, negative = inhibition was 9.7%. Turning to `C=CCn1c(=S)[nH]c2scc(-c3ccco3)c2c1=O`, the Potency was 20 µM (active). Take `O=C(NC1CCCC1)C(=O)c1c[nH]c2ccccc12`: the largest response in the series, negative = inhibition was 20.8%. On the same count and under the same terms, next, `Cc1ccc(C(=O)N/C(=C/c2ccco2)C(=O)NCCc2c[nH]c3ccccc23)cc1C`: 21.3%.

In the case of `Nc1ccc(Nc2ccccc2)cc1`, the Potency is 56.2 µM (active). As for `CC(C)(C)C(=O)NC(NC(=S)Nc1ccc(S(N)(=O)=O)cc1)C(Cl)(Cl)Cl` (configuration not stated), the largest response in the series, negative = inhibition was 7.73%.

In the case of `CCOc1cc(NC(=O)Nc2ccccc2)c(OCC)cc1NC(=O)CC`, the largest response in the series, negative = inhibition is 17.2%.

In the case of `O=C(NCc1ccccc1)C(c1cccnc1)N(C(=O)c1csnn1)c1ccc(F)cc1` (configuration not stated), the largest response in the series, negative = inhibition is 19.5%.

Regarding `COc1ccc2[nH]c(C(=O)N3CCN(C)CC3)c(C)c2c1`, the largest response in the series, negative = inhibition is 10.8%. In the case of `Cc1cc2nc3c(=O)n(Cc4ccccc4)c(=O)[nH]c3nc2cc1N`, the Potency is 20 µM (active). `Cc1cc(=O)oc2c3c(cc(OCC(=O)NCCC(=O)N[C@@H](C)C(=O)O)c12)OC(C)(C)CC3`: the largest response in the series, negative = inhibition is 2.46%. `CSc1c(SCc2ccccc2)cnn(Cc2ccccc2)c1=O`: the Potency is 44.7 µM (active). Turning to `Cc1ccc(-n2nc(-c3ccco3)cc2C(=O)NCc2cccnc2)cc1`, the Potency is 10 µM (active). Consider `O=C(Nc1cccc(-c2nc3ccccc3[nH]2)c1)c1ccc(C(=O)Nc2cccc(-c3nc4ccccc4[nH]3)c2)cc1`, for which the largest response in the series, negative = inhibition is -19.4%. Same read-out and setting: in the case of `Cc1ccc2c(c1)N(S(=O)(=O)c1cc(-c3cc(C)no3)ccc1C)CCO2` it was -4.57%. On the same count and under the same terms, in the case of `COc1ccc(Cl)cc1NS(=O)(=O)c1cccc(C(=O)NCC2CCCO2)c1` (configuration not stated) it was 12.9%; in that of `CC1CCN(C(=O)c2ccc3c(c2)NC(=O)CN3)CC1`, 6.69%; in that of `COc1ccc(C)cc1NC(=O)CN(C)S(=O)(=O)c1ccc2c(c1)n(C)c(=O)c(=O)n2C`, 13.5%. Regarding `Cc1ccc(CCN2CC(C(=O)NCCc3ccccc3)CC2=O)cc1` (configuration not stated), the largest response in the series, negative = inhibition was 20.9%. On the same count and under the same terms, in the case of `Cn1nccc1C(=O)NC1CCCc2c1cnn2-c1ccc(F)cc1F` (configuration not stated) it was 12.2%.

Take `COc1cc(/C=N/N2CCN(c3ccccc3)CC2)ccc1OC(C)=O`: the largest response in the series, negative = inhibition is 16.9%. In the case of `COc1cc(C(=O)NN(CCC#N)C2=NS(=O)(=O)c3ccccc32)cc(OC)c1OC`, the largest response in the series, negative = inhibition was 11.7%. Consider `CC/C=C/C(=O)N1CC2(CC(c3cccc(NC(=O)CC)c3)=NO2)C[C@H]1C(N)=O` (some centres not stated), for which the largest response in the series, negative = inhibition was -8.44%. Still for that read-out and setting: next, `CCN(CC)CCN1C(=O)C(=O)/C(=C(/O)c2ccccc2)C1c1ccccc1F` (configuration not stated): 4.16%; `Cc1cccc(C2=N/C(=C/c3cccs3)C(=O)O2)c1`: -1.85%. `Cc1ccc(N2C(=O)CC(Nc3cccc4ccccc34)C2=O)cc1` (configuration not stated): the largest response in the series, negative = inhibition is 3.72%. `Cn1cc(C(=O)c2ccc(Cl)cc2Cl)cc1C(=O)NN`: the largest response in the series, negative = inhibition is 10.1%. Still for that read-out and setting: next, `CC(C)=CCCC(C)CN1CCC(n2nccc2NC(=O)c2ccccc2)CC1` (configuration not stated): 9.72%; `O=C(Nc1cccc2ncccc12)C(Cl)(Cl)Cl`: 5.72%.

Take `CCc1ccc(OCC(=O)NCC(c2ccc(Cl)cc2)N2CCCCC2)cc1` (configuration not stated): the largest response in the series, negative = inhibition is -3.22%. On the same count and under the same terms, in the case of `COc1ccc2c(c1)O[C@@H](c1ccc3c(c1)OCO3)[C@H](OC(=O)NCCc1ccc(OC)c(OC)c1)C2=O` it was 6.18%. Regarding `CCCn1c(CCNc2nc(-c3ccc(OC)cc3)cs2)nc2ccccc21`, the largest response in the series, negative = inhibition is -0.532%. In the case of `CC(NC(=O)c1ccco1)c1ccc2c(c1)OCO2` (configuration not stated), the largest response in the series, negative = inhibition is 11.2%. In the case of `CCOC(=O)Cc1csc(NC(=O)CSc2nnc(-c3cccnc3)n2Cc2ccco2)n1`, the largest response in the series, negative = inhibition was -19.3%. For `O=C(Nc1ccc(Cl)cn1)Nc1cccs1`, the Potency was 39.8 µM (active). For `O=C(NCc1ccccn1)c1ccc2nc(-c3ccco3)c(-c3ccco3)nc2c1`, the Potency is 14.1 µM (active). With `COc1ccccc1C(=O)NN1C(=O)C2C3C=CC(O3)C2C1=O` (configuration not stated), the Potency is 56.2 µM (active).

For the molecule `Cc1cccc(N2CCN(S(=O)(=O)c3ccc(-c4cc(C)no4)s3)CC2C)c1` (configuration not stated), the largest response in the series, negative = inhibition is 13.1%. Still for that read-out and setting: in the case of `COc1ccc(NC(=O)c2cccc(Cl)c2)c[n+]1[O-]` it was -0.333%. `Cn1ncc2c(N3CCCCC3)nc(NCCCO)nc21`: the largest response in the series, negative = inhibition is 14.5%.

In the case of `O=C(Nc1cccnc1)c1cc(Cl)ccc1Cl`, the largest response in the series, negative = inhibition was 16.1%.
